# Reference: PubChem BioAssay (EPA / NIEHS)
# Where “and” joins values, the source holds several entries; their conditions need not be identical. Equal values may be shown once. Calls of active or inactive are those of the source. How the source made its calls: active means hit-call score of the fitted dose curve at least 0.9, where 1 is the maximum; inactive means score below 0.9.
# Assay: BSK_BF4T_SRB: Viability Assessment in the BioMAP Diversity Plus: BF4T Assay (AID 2284274);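 on AC50: total cell protein by sulforhodamine B staining as a cytotoxicity measure; measured 24 h after compound addition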
# Details: primary human bronchial epithelial cells with fibroblasts
# Summary of the method: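 Co-culture of human bronchial epithelial cells and dermal fibroblasts (BioMAP BF4T) exposed 24 h. Total protein by sulforhodamine B staining (0.1% SRB after 10% TCA fixation, 560 nm) in parallel cultures; fitted vs DMSO.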
Compound,outcome,AC50
O=C(O)C(F)(F)C(F)(F)C(F)(F)C(F)(F)C(F)(F)C(F)(F)C(F)F,inactive,–
C=CC(=O)OCC(F)(F)C(F)(F)C(F)(F)COC(=O)C=C,–,43.4 µM (active) and 47.1 µM (active)
COC(F)(C(F)F)C(F)(F)F (configuration not stated),inactive,–
O=S(=O)(O)CCC(F)(F)C(F)(F)C(F)(F)C(F)(F)F,inactive,–
NC(=O)C(F)(F)C(F)(F)C(F)(F)C(F)F,inactive,–
OCCCC(F)(F)C(F)(F)C(F)(F)C(F)(F)C(F)(F)C(F)(F)C(F)(F)C(F)(F)F,–,31.6 µM (active) and 29.4 µM (active)
FC(F)(F)C(F)(F)C(F)(F)C(F)(F)C(F)(F)C(F)(F)CC[Si](Cl)(Cl)Cl,inactive,–
OCC(O)CC(F)(F)C(F)(F)C(F)(F)C(F)(F)F (configuration not stated),inactive,–
OCC(F)(F)C(F)(F)C(F)(F)C(F)(F)C(F)(F)C(F)(F)C(F)(F)C(F)(F)CO,–,26.2 µM (active) and 30 µM (active)
C=CC(=O)OCCC(F)(F)C(F)(F)C(F)(F)C(F)(F)F,inactive,–
FC(F)(F)C(F)(F)C(F)(F)CC1CO1 (configuration not stated),inactive,–
NC(=O)C(F)(F)C(F)(F)C(F)(F)C(F)(F)C(F)(F)C(F)(F)C(F)(F)F,inactive,–
NC(=O)C(F)(F)C(F)(F)C(F)(F)C(F)(F)C(N)=O,inactive,–
O=C(O)CCC(F)(F)C(F)(F)C(F)(F)C(F)(F)C(F)(F)C(F)(F)C(F)(F)F,inactive,–
OCC(F)(F)C(F)(F)C(F)(F)CO,inactive,–
NC(=O)C(F)(F)C(F)(F)C(F)(F)F,inactive,–
CN(C(=O)C(F)(F)C(F)(F)C(F)(F)F)[Si](C)(C)C,inactive,–
